These results are taken from PubChem BioAssay (NCATS).

Inconclusive results are not listed. A number with no mark means an inactive call. Activity calls are given as the source filed them. Calls follow the shape of the dose curve; as a rule, active = well fitted curve in the direction sought with a large enough effect; inconclusive = small, poorly fitted or top-dose-only effect, or another doubt; inactive = no such curve, though single readings can be large; an effect the other way counts as inactive or inconclusive.

Test [1] has as its system Zika virus NS2B-NS3 protease (linked construct). Nature of the test: Primary screen NINDS Rhodamine qHTS for Zika virus inhibitors (AID 1347160). Also: nearly all actives have a fitted effect of over 55% in size. Also: potency is read from the fitted curve at half-maximal effect. As to activity change, negative = inhibition: % is scaled to controls: 0 for no effect and ±100 for the full control effect. The procedure, abridged: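 In 10 mM Tris-HCl pH 8.0 containing 0.01% Tween 20, linked NS2B-NS3 protease (25 nM final) is exposed to test compounds for 15 min. Cleavage of 1.5 microM Rhodamine110 substrate is tracked by fluorescence over 15 min.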
Background: qHTS replaces the single test concentration by a dilution series.

The nature of test [2]: qHTS to identify inhibitors of the type 1 interferon - major histocompatibility complex class I in skeletal muscle: primary screen against the NCATS Mechanism Interrogation Plate v5.0 (MIPE) Libary (AID 1347411). Also: nearly all actives have a fitted effect of over 65% in size. Also: potency is read from the fitted curve at half-maximal effect.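 As to activity change, negative = inhibition: plate controls were vehicle for no effect and reference inhibitor for full effect.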 The procedure, abridged:
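Immortalized human C25cl48 myoblasts with HiBit knocked into endogenous HLA-B*08:01 were stimulated with 4.0 ng/ml IFN-beta and exposed to compounds (11-point 1:3 titration, top 46 uM final) for 24 hrs at 37 C; HiBiT lytic luminescence measured.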

The target in test [3] is Calcium and integrin-binding protein 1 (Homo sapiens) (UniProt Q99828). Nature of the test: Primary qHTS for Identification of Calcium Integrin Binding Protein 1 (CIB1) Competitor (AID 1508620).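 Also: GST tagged CIB1 binding a fluorescein labelled alphaIIb integrin peptide tracer; top concentration of the series differs between compounds; % is scaled to controls: 0 for no effect and ±100 for the full control effect.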 A digest of the protocol:
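Fluorescence polarization competition: CIB1-GST (1 uM final) preincubated with compound 15 min at room temperature, then FITC-labeled alphaIIb peptide (100 nM final) added for another 15 min. Polarization read at Ex 480/Em 540.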

Test [4] in a line: Vero cells viability qHTS for Zika virus inhibitors (AID 1347167). Also: potency is read from the fitted curve at half-maximal effect. The procedure, abridged:
(§1)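 Counter-screen for cytotoxicity of hits from NS2B-NS3 protease qHTS. Overnight-attached cells (2.5 x 10^5 cells/mL, DMEM/4% FBS) were dosed in titration, incubated 24 to 48 hours, then assayed by CellTiter Glo.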

In test [5] the test system is Zika virus NS2B-NS3 protease (linked). Kind of test: 384 well plate NINDS AMC confirmatory qHTS for Zika virus inhibitors (AID 1347163). Also: nearly all actives have a fitted effect of over 50% in size. Also: potency is read from the fitted curve at half-maximal effect.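 As to activity change, negative = inhibition: linked protease at 5 30 or 60 nM final depending on run; fluorescence of AMC released from Ac-VKTGKR-AMC peptide cleaved by the protease; top concentration of the series differs between compounds; 0% = no-inhibitor control and -100% = no-enzyme control.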 The procedure, abridged:
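Linked protease 5/30/60 nM final; cpds up to 1 mM final, ~15 min preinc. Substrate Ac-VKTGKR-AMC 30 microM final. RT, dark, 25 min; FI ex 355/em 460; normalized to no-enzyme/no-inhibitor ctrls.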

Test [6] relates to Zika virus NS2B-NS3 protease (linked construct). Nature of the test: 384 well plate NINDS Rhodamine confirmatory qHTS for Zika virus inhibitors (AID 1347164).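 Also: fluorescence from protease cleavage of Ac-LKRR-rhodamine 110 substrate; nearly all actives have a fitted effect of over 65% in size.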 Also: potency is read from the fitted curve at half-maximal effect.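 As to activity change, negative = inhibition: top concentration of the series differs between compounds; plate controls were no-inhibitor control for no effect and no-enzyme control for full effect.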 The procedure, abridged: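 Fluorescence at 485/538 nm was measured 25 minutes after adding 10 microM Ac-LKRR-Rd substrate, in the dark at room temperature. The protease (5, 30 or 60 nM final) had been preincubated ~15 minutes with compound; aprotinin as control.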

The nature of test [7]: Tertiary RLuc qRT-PCR qHTS assay for Zika virus inhibitors (AID 1347169). Also: nearly all actives have a fitted effect of over 55% in size. Also: potency is read from the fitted curve at half-maximal effect. As to activity change, negative = inhibition: top concentration of the series differs between compounds; % is scaled to controls: 0 for no effect and ±100 for the full control effect. The procedure, abridged: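 Orthogonal cell-based readout: luminescence measured 1-1.5 hrs after adding live-cell Renilla substrate to Vero cells that had been infected with ZIKV-RLuc (MOI 1-2) post-compound, incubated 48-72 hrs at 37 degrees C.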
In general terms: Quantitative PCR measures a nucleic acid by following its amplification.

A short description of test [8]: HepG2 cells viability qHTS for Zika virus inhibitors (AID 1347168). Also: potency is read from the fitted curve at half-maximal effect. A digest of the protocol: as §1

Calcium and integrin-binding protein 1 (Homo sapiens), sequence (Q99828 whole entry, looked up): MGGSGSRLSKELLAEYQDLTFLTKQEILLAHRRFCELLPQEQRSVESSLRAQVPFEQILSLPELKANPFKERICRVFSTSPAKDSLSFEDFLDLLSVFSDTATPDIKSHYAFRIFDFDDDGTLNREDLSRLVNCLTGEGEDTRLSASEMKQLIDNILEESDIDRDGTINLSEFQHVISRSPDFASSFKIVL

For the molecule `CC(C)(C)c1cc(NC(=O)Nc2ccc(-c3cn4c(n3)sc3cc(OCCN5CCOCC5)ccc34)cc2)no1`, the Potency result in test [1] and in test [2] was “inactive” in each case. Also, in test [3], the outcome was inactive.
On to `COc1cccc2c(NCc3ccccc3)nc(-n3c(N)nc4ccccc43)nc12`, for which, in test [1], the Potency entry was “inactive”.
Take `OCCCNc1cc(-c2ccnc(Nc3cccc(Cl)c3)n2)ccn1`: the Potency entry in test [1] was “inactive”. In addition, the Potency in test [2] was 0.0415 µM (active).
As to `CCn1cc(-c2ccnc3[nH]c(-c4cccc(CN(C)C)c4)cc23)c(-c2ccc(NC(=O)N(C)C)cc2)n1`, the Potency entry in test [1] and in test [4] was “inactive” in each case. Also, the outcome in test [3] was inactive.
For `COc1ccc(F)c(F)c1C(=O)c1cnc(NC2CCN(S(C)(=O)=O)CC2)nc1N`, in test [1], the Potency result is “inactive”. In addition, in test [2], the Potency is 2.94 µM (active).
On to `CNC(=O)c1ccc(N2C(=S)N(c3cnc(C#N)c(C(F)(F)F)c3)C(=O)C23CCC3)cc1F`, for which the Potency result in test [1] and in test [2] was “inactive” throughout.
Consider `O=C(Nc1cc(C(F)(F)F)cc(C(F)(F)F)c1)c1cc(Cl)ccc1O`, for which the Potency in test [1] is 7.94 µM (active); in test [6], 35.5 µM (active); in test [4], 1.47 µM (active); in test [7], 0.415 µM (active). For the same molecule, in test [5], the Potency result was “inactive”. For the same molecule, the outcome in test [3] was inactive.
`O=C(c1cncc(Br)c1)N1CCC(N2CCCC2)CC1`: the Potency result in test [1] and in test [2] was “inactive” each time.
As for `CC(C)c1cnn2c(NCc3ccccc3)cc(N[C@@H](CO)[C@H](O)CO)nc12`, in test [1], the Potency result was “inactive”. In test [2], the Potency was 0.186 µM (active). Besides, the outcome in test [3] was inactive.
In the case of `Cc1ccc(C(=O)Nc2cccc(C(F)(F)F)c2)cc1-c1ccc2nc(NCCN3CCOCC3)ncc2c1`, the Potency entry in test [1] and in test [4] was “inactive” throughout. The Potency in test [8] is 8.27 µM (active); in test [2], 5.87 µM (active).
Take `Cc1ccc(C(=O)Nc2ccc(CN3CCN(C)CC3)c(C(F)(F)F)c2)cc1C#Cc1cnc2cccnn12`: the Potency result in test [1] is “inactive”. For the same molecule, in test [2], the Potency was 4.15 µM (active).
The matching figures for `COc1cccc2nc(-c3cccs3)nc(NN3C(=O)C=C(C)C3=O)c12`: “inactive” and 2.94 µM (active).
Regarding `Nc1nccc(Oc2ccc(NC(=O)c3c[nH]cc(-c4ccc(F)cc4)c3=O)cc2F)c1Cl`, the Potency result in test [1] is “inactive”.
`CCOC(=O)C1=C(C)NC2=C(C(=O)CC(C)(C)C2)C1c1ccc(-c2ccccc2)cc1` (stereo unspecified): the Potency result in test [1], in test [5], in test [6], in test [4] and in test [8] was “inactive” throughout. Besides, the Potency in test [2] is 3.3 µM (active).
Take `COc1ccc2c(c1)CC[C@@H](CN(C)CC(=O)O)[C@H]2c1ccccc1`: the Potency entry in test [1] and in test [2] was “inactive” throughout.
Take `COc1cc(-c2nn(C3CCC(N4CCN(C(C)=O)CC4)CC3)c3ncnc(N)c23)ccc1NC(=O)c1cc2ccccc2n1C` (stereo unspecified): the Potency result in test [1] and in test [2] was “inactive” throughout. Also, the result in test [3] was inactive.
As to `Cc1cc(Nc2ncnc3ccc(-c4ccc(CNCCS(C)(=O)=O)o4)cc23)ccc1Oc1ccn2ncnc2c1`, the Potency entry in test [1] and in test [2] was “inactive” in each case. Besides, in test [3], the outcome was inactive.
For the molecule `C#Cc1cccc(Nc2ncnc3cc(OC)c(OCCCCCCC(=O)NO)cc23)c1`, the Potency result in test [1] was “inactive”. Moreover, the Potency in test [2] was 1.65 µM (active). Moreover, the outcome in test [3] was inactive.
With `Cn1c(CNc2ccc(C(=N)N)cc2)nc2cc(C(=O)N(CCC(=O)O)c3ccccn3)ccc21`, in test [1], the Potency result is “inactive”. In test [2], the activity change, negative = inhibition was 5.59% [at 0.314 µM].
`CCS(=O)(=O)c1cccc(-c2cc(C(=O)NC3CCN(C)CC3)c(C)c3[nH]c4ncc(C)cc4c23)c1`: the Potency entry in test [1] and in test [4] was “inactive” throughout. The figures for the Potency in test [8] and in test [2] were 20.8 µM (active) and 1.86 µM (active), respectively. Further, in test [3], the result was inactive.
As for `N#Cc1c(O)c2c(-c3ccc(-c4ccccc4O)cc3)csc2[nH]c1=O`, the Potency in test [1] was 2.51 µM (active); in test [5], 8.91 µM (active). The Potency entry in test [6], in test [4], in test [8], in test [7] and in test [2] was “inactive” throughout. In addition, the result in test [3] was inactive.
On to `O=C(O)Cn1nnc(-c2cc(N3CCC(Oc4cc(F)ccc4Br)CC3)no2)n1`, for which the Potency result in test [1], in test [5] and in test [2] was “inactive” each time. The Potency in test [6] was 79.4 µM (active); in test [7], 1.17 µM (active). In addition, the result in test [3] was inactive.
Regarding `Clc1ccc2ncc(-c3cccc(NC4CNC4)n3)n2c1`, the Potency entry in test [1] and in test [2] was “inactive” in each case. The outcome in test [3] was inactive.
Consider `Cc1cc(CN2CCN(c3c(Br)cnc4nc(-c5ccc(N6CCN(C)CC6)cc5)[nH]c34)CC2)no1`, for which the Potency result in test [1] and in test [5] was “inactive” each time. Further, in test [2], the Potency was 6.58 µM (active). Further, the result in test [3] was inactive.
With `CCOc1ccccc1OCCNC(C)Cc1ccc(OC)c(S(N)(=O)=O)c1` (stereo unspecified), the Potency result in test [1] is “inactive”.
With `CN1CCC(CNc2ccc3ncc(-c4cccc(OC(F)(F)F)c4)n3n2)CC1`, the Potency result in test [1] is “inactive”. Moreover, the Potency in test [8] is 11.7 µM (active); in test [2] it was 14.7 µM (active).
Regarding `O=C1CCC[C@@H]2[C@H]3CCC[N+]4([O-])CCC[C@@H](CN12)[C@@H]34` (stereo partly specified), the Potency entry in test [1] and in test [2] was “inactive” in each case.
Take `CC1(C)CC(=O)c2c(C(F)(F)F)nn(-c3ccc(C(N)=O)c(NC4CCC(OC(=O)CN)CC4)c3)c2C1` (stereo unspecified): the Potency entry in test [1] is “inactive”.
The same measure, in the same setting: with `Cn1c2ccccc2c2c3c(c4c5ccccc5n(CCC#N)c4c21)CNC3=O` the entry was “inactive”.
As to `Nc1nc(Nc2ccc(S(N)(=O)=O)cc2)nn1C(=O)c1c(F)cccc1F`, in test [1], the Potency entry was “inactive”. The Potency in test [2] was 4.15 µM (active).
In the case of `Nc1ccccc1NC(=O)c1ccc(CNC(=O)OCc2cccnc2)cc1`, the Potency entry in test [1] is “inactive”.
On to `Fc1cc(-c2cccc3ncc(-c4cnn(C5CCNCC5)c4)nc23)cc(F)c1CN1CCOCC1`, for which, in test [1], the Potency result was “inactive”. Besides, the Potency in test [2] is 11.7 µM (active).
